These results are taken from PubChem BioAssay (NCI).

Test systems include MOLT-4 leukemia; RPMI-8226 leukemia; OVCAR-8 ovarian; OVCAR-5 ovarian; OVCAR-4 ovarian; SK-OV-3 ovarian; IGROV1 ovarian; OVCAR-3 ovarian; HS 578T breast; NCI/ADR-RES ovarian; T-47D breast; BT-549 breast; MDA-MB-435 melanoma; SW-620 colon; MCF7 breast; HCT-116 colon; HCC-2998 colon; KM12 colon.
What all share (experiment): NCI-60 one-dose screen, 48 h (100 = growth as untreated, 0 = no growth, -100 = all killed)
Holding throughout (conditions): 10 µM unless noted

SMILES strings stand for the structures. About 83,000 compounds went through this panel and 20% of them were active in at least one assay; those are over-represented in the sample as a whole.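 How to read the values: 0–100, growth inhibition (40 = 60% inhibited); 0, no net growth; -100 to 0, cell death (-40 = 40% of starting cells died; -100 = all dead).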 Values without a mark were called inactive. Active and inactive are the calls of the source. The calls were made as follows: active = growth percent below 10; inactive = the rest.

Turning to `C[Se]C(=O)c1ccccc1OC(C)=O`, the growth in the experiment on MOLT-4 leukemia is 54.8%; with RPMI-8226 leukemia, 88.6%; with OVCAR-8 ovarian, 35.1%; with OVCAR-5 ovarian, 54.3%; in the experiment with OVCAR-4 ovarian it was 85.3%; in the experiment with SK-OV-3 ovarian, 118%. Further, the growth in the experiment on IGROV1 ovarian was 46.1%; in the experiment on OVCAR-3 ovarian it was 55.3%; in the experiment with HS 578T breast, 35.3%; in the experiment with NCI/ADR-RES ovarian, 35%; in the experiment with T-47D breast it was 89.1%; in the experiment with BT-549 breast it was 27.9%. Moreover, the growth is 46.4% with MDA-MB-435 melanoma; 79.6% with SW-620 colon; 53.3% in the experiment with MCF7 breast; 19.6% with HCT-116 colon; 95.5% in the experiment with HCC-2998 colon; 88.9% in the experiment with KM12 colon.

As to `COc1ccc(S(=O)(=O)Nc2c(/C=C\c3cc(OC)c(OC)c(OC)c3)ccc(OC)c2O)cc1OC`, the growth in the experiment with MOLT-4 leukemia is 16.8%; in the experiment on RPMI-8226 leukemia, 25.4%; in the experiment with OVCAR-8 ovarian, 20.3%; in the experiment on OVCAR-5 ovarian, 33.7%; with OVCAR-4 ovarian, 43%; in the experiment on SK-OV-3 ovarian, 9.89% (active). The growth with IGROV1 ovarian is 23.9%; with OVCAR-3 ovarian it was -20.9% (active); in the experiment on HS 578T breast, 16.3%; in the experiment on NCI/ADR-RES ovarian, 2.42% (active); in the experiment with T-47D breast it was 100%; in the experiment on BT-549 breast, 20.7%. Further, the growth in the experiment on MDA-MB-435 melanoma was -52% (active); in the experiment with SW-620 colon, 22.6%; in the experiment on MCF7 breast, 15.7%; in the experiment with HCT-116 colon, 12.6%; in the experiment on HCC-2998 colon, 22.6%.

For `O=C1C(=Cc2cn(Cc3ccccc3)c3ccccc23)C(=O)N(Cc2ccccc2)C(=O)N1Cc1ccccc1`, the growth with MOLT-4 leukemia was 95.2%; in the experiment with RPMI-8226 leukemia it was 93.2%; in the experiment on OVCAR-8 ovarian, 83.5%; in the experiment on OVCAR-5 ovarian, -7.28% (active); with OVCAR-4 ovarian, 57.3%; with SK-OV-3 ovarian, 47.7%. Moreover, the growth in the experiment with IGROV1 ovarian is 75.8%; in the experiment on OVCAR-3 ovarian, 97.7%; with HS 578T breast, 90.7%; with NCI/ADR-RES ovarian it was 106%; with T-47D breast it was 51.7%; with BT-549 breast it was 118%. Also, the growth is 108% in the experiment on MDA-MB-435 melanoma; 101% in the experiment on SW-620 colon; 80.3% in the experiment on MCF7 breast; 76.2% in the experiment on HCT-116 colon; 97.4% in the experiment with HCC-2998 colon; 101% with KM12 colon.

As for `[Cl][Hg][c]1cc(Br)cc(Br)c1`, the growth in the experiment with MOLT-4 leukemia is 0.93% (active); with RPMI-8226 leukemia, 23%; in the experiment on OVCAR-8 ovarian it was 70.4%; in the experiment with OVCAR-5 ovarian, 118%; with OVCAR-4 ovarian, 48.5%; in the experiment on SK-OV-3 ovarian, 86.3%. Moreover, the growth is 16.5% in the experiment with IGROV1 ovarian; -7.88% (active) with OVCAR-3 ovarian; 30.3% in the experiment on HS 578T breast; 81.1% in the experiment on NCI/ADR-RES ovarian; 27.5% with T-47D breast; 48% in the experiment on BT-549 breast. Moreover, the growth in the experiment on MDA-MB-435 melanoma was 58.2%; in the experiment with SW-620 colon, 29%; in the experiment on MCF7 breast, 15.1%; with HCT-116 colon, 64%; in the experiment on HCC-2998 colon, 85.4%.

Regarding `COC(=O)[C@@H](C)C[C@H](Cc1cn(C)c2ccccc12)NC(=O)c1csc([C@@H](C[C@H](C(C)C)N(C)C(=O)[C@@H](NC(=O)[C@H]2CCCCN2C)C(C)C)OC(C)=O)n1`, the growth is 12.8% with MOLT-4 leukemia; 10.5% in the experiment with RPMI-8226 leukemia; 30.1% in the experiment on OVCAR-8 ovarian; 48.7% in the experiment with OVCAR-5 ovarian; 50.5% with OVCAR-4 ovarian; 26.8% in the experiment with SK-OV-3 ovarian. Moreover, the growth in the experiment with IGROV1 ovarian is 26.3%; in the experiment on OVCAR-3 ovarian, -11% (active); with HS 578T breast, 22.7%; in the experiment on NCI/ADR-RES ovarian it was 20.7%; with T-47D breast, 67.7%; with BT-549 breast, -15.9% (active). Also, the growth in the experiment with MDA-MB-435 melanoma was -41.5% (active); with SW-620 colon, 26.8%; with MCF7 breast, 17.8%; with HCT-116 colon, 6.08% (active); in the experiment with HCC-2998 colon, 17.3%; with KM12 colon it was 9.11% (active).

For the compound `O=C(c1cccc(O)c1O)c1cn(Cc2ccc(F)cc2)c2cccc(O)c12`, the growth in the experiment on MOLT-4 leukemia is 4.3% (active); with RPMI-8226 leukemia it was 9.16% (active); with OVCAR-8 ovarian, 30.5%; with OVCAR-5 ovarian, 33.8%; in the experiment on OVCAR-4 ovarian, 39%; in the experiment with SK-OV-3 ovarian, 40.7%. The growth in the experiment on IGROV1 ovarian is -42.8% (active); with OVCAR-3 ovarian, 22.3%; with HS 578T breast, 45.5%; in the experiment on NCI/ADR-RES ovarian, 19.3%; in the experiment on T-47D breast, 34.5%; with BT-549 breast, 41.4%. In addition, the growth in the experiment with MDA-MB-435 melanoma was 14.2%; with SW-620 colon it was 37.1%; in the experiment on MCF7 breast, 26.9%; with HCC-2998 colon, 35.6%.

For the compound `CCOP1(=O)CC(C)=C(Cl)C(P(=O)(OCC)OCC)C1` (centres undefined), the growth is 106% in the experiment on MOLT-4 leukemia; 107% in the experiment on RPMI-8226 leukemia; 84.3% in the experiment on OVCAR-8 ovarian; 82.9% in the experiment with OVCAR-5 ovarian; 92.4% with OVCAR-4 ovarian; 98.8% in the experiment on SK-OV-3 ovarian. The growth in the experiment on HS 578T breast was 103%; in the experiment with NCI/ADR-RES ovarian, 85.8%; with T-47D breast, 96.4%; with BT-549 breast it was 112%; in the experiment with MDA-MB-435 melanoma it was 114%; in the experiment on SW-620 colon it was 97.3%. For the same compound, the growth in the experiment with MCF7 breast was 99.7%; in the experiment with HCT-116 colon, 107%; with HCC-2998 colon it was 86.3%; in the experiment on KM12 colon it was 114%.

As to `COc1cc([N+](=O)[O-])c2nc(C)ccc2c1[N+](=O)[O-]`, the growth in the experiment on MOLT-4 leukemia is 98.2%; in the experiment with RPMI-8226 leukemia, 80.7%; in the experiment with OVCAR-8 ovarian it was 89.1%; in the experiment on OVCAR-5 ovarian it was 131%; in the experiment on OVCAR-4 ovarian it was 103%; in the experiment on SK-OV-3 ovarian, 119%. The growth is 109% in the experiment with IGROV1 ovarian; 44.2% with OVCAR-3 ovarian; 106% in the experiment on HS 578T breast; 105% in the experiment with NCI/ADR-RES ovarian; 97.4% in the experiment with BT-549 breast; 71.3% with MDA-MB-435 melanoma. Besides, the growth in the experiment on SW-620 colon was 72.7%; in the experiment on MCF7 breast, 69.1%; in the experiment on HCT-116 colon, 63.5%; with HCC-2998 colon, 107%; in the experiment with KM12 colon, 79.8%.

For the compound `COc1ccc(C2=CC(c3ccc(OC)c(OC)c3)c3c(c4ccccc4oc3=O)O2)cc1OC` (centres undefined), the growth in the experiment on MOLT-4 leukemia was 11.9%; with RPMI-8226 leukemia, -48.5% (active); in the experiment on OVCAR-8 ovarian, 36.2%; in the experiment on OVCAR-5 ovarian it was 60.2%; in the experiment on OVCAR-4 ovarian, 42.8%; with SK-OV-3 ovarian, 25.6%. The growth is -16.3% (active) with OVCAR-3 ovarian; -5.68% (active) with HS 578T breast; 29% with NCI/ADR-RES ovarian; 35% with T-47D breast; -4.49% (active) with BT-549 breast; -72.9% (active) with MDA-MB-435 melanoma. Besides, the growth is 18.5% with SW-620 colon; 11.8% with MCF7 breast; 24.2% with HCT-116 colon; 31.4% in the experiment on HCC-2998 colon; 16.2% with KM12 colon.
